Measurements taken from PubChem BioAssay.
Values without a mark were called inactive. For some assays here: Results with a measured potency or affinity are listed apart. Calls of active or inactive are those of the source. Unless noted, the rule behind the calls is not given here.

Experiments:
[1] = antimalarial activity against Dd2 strain (AID 2302;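 active = growth inhibition above 50% at the single 2 µM test dose, taken to imply half-maximal potency below 2 µM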;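 note: 0% = DMSO untreated growth and 100% = chloroquine plus artemisinin killed control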); settings: P. falciparum Dd2 in RBCs, LDH growth readout, 72 h; at 2 µM; stronger effect = higher value
[2] = human hepatoma cell viability loss – ATP luminescence, cytotoxicity control for P. falciparum antimalarial project, primary screen (AID 2303;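 active = inhibition above 50%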;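 note: 0% = DMSO wells and 100% = digitonin-killed cells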); settings: HepG2 viability, 24-48 h, at 10 µM, stronger effect = higher value
[3] = target: L-lactate dehydrogenase (Plasmodium falciparum (isolate CDC / Honduras)) (UniProt Q27743); experiment: PfLDH activity inhibition – cell lysate, 3D7 strain, counter-screen for P. falciparum growth inhibition project (AID 2304);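 note: 0% = vehicle and 100% = reference inhibitor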; settings: P. falciparum 3D7 crude extract, LDH APAD/NBT absorbance; at 2 µM; stronger effect = higher value
Sequence of L-lactate dehydrogenase (Plasmodium falciparum (isolate CDC / Honduras)) (Q27743 whole entry, looked up): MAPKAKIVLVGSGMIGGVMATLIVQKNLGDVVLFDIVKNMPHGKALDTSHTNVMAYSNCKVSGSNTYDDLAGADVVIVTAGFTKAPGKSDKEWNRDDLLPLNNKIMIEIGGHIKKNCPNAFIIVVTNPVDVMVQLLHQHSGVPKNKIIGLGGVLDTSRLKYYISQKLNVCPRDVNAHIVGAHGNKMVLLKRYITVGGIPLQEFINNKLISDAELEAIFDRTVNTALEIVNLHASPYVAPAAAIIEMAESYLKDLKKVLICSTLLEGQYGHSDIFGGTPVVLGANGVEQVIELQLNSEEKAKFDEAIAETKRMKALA

[4] = inhibition of 3D7 malaria parasite growth – strain 3D7 (AID 2306);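 note: 0% = DMSO wells and 100% = chloroquine plus artemisinin control wells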; settings: P. falciparum 3D7 erythrocytic growth, LDH absorbance, 72 h; at 2 µM; stronger effect = higher value
[5] = target: Calcium-dependent protein kinase 1 (Plasmodium falciparum (isolate 3D7)) (UniProt P62344); experiment: PfCDPK1 kinase inhibitors, biochemical, TCAMS library (AID 1159585; cut-off not given, nearly all actives have IC50 up to about 0.98 µM;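 note: inhibitors leave more ATP so luminescence rises with inhibition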); settings: recombinant PfCDPK1, Kinase-Glo ATP depletion luminescence
Sequence of Calcium-dependent protein kinase 1 (Plasmodium falciparum (isolate 3D7)) (P62344 whole entry, looked up): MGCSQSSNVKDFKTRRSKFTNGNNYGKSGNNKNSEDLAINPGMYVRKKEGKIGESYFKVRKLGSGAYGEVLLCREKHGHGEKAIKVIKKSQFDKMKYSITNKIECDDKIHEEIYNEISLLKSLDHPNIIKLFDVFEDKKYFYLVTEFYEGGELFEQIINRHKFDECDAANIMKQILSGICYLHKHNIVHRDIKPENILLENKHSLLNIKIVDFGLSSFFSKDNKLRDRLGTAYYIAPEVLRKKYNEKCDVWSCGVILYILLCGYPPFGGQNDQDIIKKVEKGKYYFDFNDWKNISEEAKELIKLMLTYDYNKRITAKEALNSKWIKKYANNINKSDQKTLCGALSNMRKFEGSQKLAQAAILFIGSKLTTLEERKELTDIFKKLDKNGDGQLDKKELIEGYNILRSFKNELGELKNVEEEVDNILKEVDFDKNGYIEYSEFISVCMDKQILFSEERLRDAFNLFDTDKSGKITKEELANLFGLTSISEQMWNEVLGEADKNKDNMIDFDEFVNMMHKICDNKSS

[6] = target: Plasmodium falciparum protein kinase 6 (PK6, PF3D7_1337100) (UniProt Q8IDW1); experiment: PfPK6 kinase inhibitors, biochemical, TCAMS library (AID 1159586); settings: recombinant PfPK6, Kinase-Glo ATP depletion luminescence
Sequence of Plasmodium falciparum protein kinase 6 (PK6, PF3D7_1337100) (Q8IDW1 1-305): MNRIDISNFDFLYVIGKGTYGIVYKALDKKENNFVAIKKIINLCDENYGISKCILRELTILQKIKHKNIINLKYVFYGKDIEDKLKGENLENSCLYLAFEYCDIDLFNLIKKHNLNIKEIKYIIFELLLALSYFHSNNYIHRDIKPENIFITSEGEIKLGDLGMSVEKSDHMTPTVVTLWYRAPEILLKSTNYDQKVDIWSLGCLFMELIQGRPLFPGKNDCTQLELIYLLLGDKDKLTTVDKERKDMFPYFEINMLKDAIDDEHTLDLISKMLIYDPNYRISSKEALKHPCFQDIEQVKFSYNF

[7] = target: Protein kinase 7 (PK7), Plasmodium falciparum 3D7 (PF3D7_0213400) (UniProt Q7YTF7); experiment: inhibition of Plasmodium PK7 catalytic activity – biochemical, TCAMS antimalarial set, Kinase-Glo luminescence (AID 1159587); settings: recombinant PfPK7, Kinase-Glo ATP depletion luminescence
Sequence of Protein kinase 7 (PK7), Plasmodium falciparum 3D7 (PF3D7_0213400) (Q7YTF7 1-343): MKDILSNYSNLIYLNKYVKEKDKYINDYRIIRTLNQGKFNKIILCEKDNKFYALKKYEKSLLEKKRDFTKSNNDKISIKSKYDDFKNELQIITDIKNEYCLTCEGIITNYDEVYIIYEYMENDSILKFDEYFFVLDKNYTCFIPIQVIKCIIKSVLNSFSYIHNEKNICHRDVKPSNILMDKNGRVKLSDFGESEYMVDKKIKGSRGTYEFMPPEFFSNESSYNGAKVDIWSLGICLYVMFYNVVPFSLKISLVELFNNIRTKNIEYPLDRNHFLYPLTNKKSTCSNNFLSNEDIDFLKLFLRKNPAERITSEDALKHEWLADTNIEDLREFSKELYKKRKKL

[8] = target: Calcium-dependent protein kinase 4 (Plasmodium falciparum (isolate 3D7)) (UniProt Q8IBS5); experiment: PfCDPK4 kinase inhibitors, biochemical, TCAMS library (AID 1159588; cut-off not given, nearly all actives have IC50 up to about 0.91 µM); settings: recombinant PfCDPK4, Kinase-Glo ATP depletion luminescence
Sequence of Calcium-dependent protein kinase 4 (Plasmodium falciparum (isolate 3D7)) (Q8IBS5 whole entry, looked up): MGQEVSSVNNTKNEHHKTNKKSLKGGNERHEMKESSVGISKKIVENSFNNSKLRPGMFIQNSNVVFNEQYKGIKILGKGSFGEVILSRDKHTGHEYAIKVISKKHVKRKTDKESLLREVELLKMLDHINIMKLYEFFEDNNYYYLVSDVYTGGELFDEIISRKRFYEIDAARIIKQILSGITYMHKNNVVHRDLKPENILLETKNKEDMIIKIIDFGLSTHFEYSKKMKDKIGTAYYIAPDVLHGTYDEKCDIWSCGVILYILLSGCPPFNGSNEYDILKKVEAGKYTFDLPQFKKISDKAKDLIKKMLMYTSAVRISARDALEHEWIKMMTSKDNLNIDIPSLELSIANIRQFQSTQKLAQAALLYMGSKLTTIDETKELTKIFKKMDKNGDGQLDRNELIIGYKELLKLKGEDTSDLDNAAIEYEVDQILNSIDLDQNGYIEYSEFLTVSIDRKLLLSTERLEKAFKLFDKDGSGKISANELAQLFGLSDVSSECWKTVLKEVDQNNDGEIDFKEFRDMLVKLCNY

| SMILES | growth inhibition [1] | inhibition [2] | inhibition [3] | growth inhibition [4] | outcome [5] | outcome [6] | outcome [7] | outcome [8] |
| --- | --- | --- | --- | --- | --- | --- | --- | --- |
| CN(C)c1cccc2c1nc(-c1ccco1)n2CCNCc1ccccc1 | 97% (active) | -1% | 2% | 98% (active) | inactive | inactive | inactive | inactive |
| COc1cc(NC(=O)c2c(-c3c(F)cccc3Cl)noc2C)c(OC)cc1Cl | 17% | -12% | 5% | 89% (active) | inactive | inactive | inactive | inactive |
| CN1CCC(C(=O)N(Cc2ccc(-c3ccc(CNCCc4ccccc4)cn3)cc2)C2Cc3ccccc3C2)CC1 | 97% (active) | 65% (active) | -2% | 88% (active) | inactive | inactive | inactive | inactive |
| CC(C)(C)C(=O)Nc1ccc(C(=O)Nc2cccc(-c3nc4ccccc4[nH]3)c2)cc1 | 62% (active) | 56% (active) | 1% | 96% (active) | inactive | inactive | inactive | inactive |
| Fc1ccc2nc(-c3ccc(-c4ccc(CNCCc5ccncc5)cc4)cc3)[nH]c2c1 | 97% (active) | 23% | 0% | 100% (active) | inactive | inactive | inactive | inactive |
| COc1cc2nc(N3CCC(CNCc4ccc(-c5ccc(C(F)(F)F)cc5)cc4)CC3)nc(N)c2cc1OC | 100% (active) | 99% (active) | -4% | 99% (active) | inactive | inactive | inactive | inactive |
| O=C(CN1CCN(C(C(=O)Nc2cc(C(F)(F)F)ccc2Cl)c2ccccc2)CC1)NC1CC1 (stereo not given) | 93% (active) | -6% | -3% | 95% (active) | inactive | inactive | inactive | inactive |
| CC(=O)Nc1ccc(C(=O)NC2CCN(c3ccnc4cc(Cl)ccc34)CC2)cc1 | 99% (active) | 5% | -4% | 101% (active) | inactive | inactive | inactive | inactive |
| Cc1cc(CNCCCCCCCNCc2ccc(Cl)cc2)ccc1O | 0% | 13% | -4% | 97% (active) | inactive | inactive | inactive | inactive |
| CN1CCCc2ccc(NC(=O)c3cnc(-c4ccccc4)cn3)cc21 | 82% (active) | 24% | 2% | 87% (active) | inactive | inactive | inactive | inactive |
| CN1CCN(CC(=O)Nc2cccc(-c3cccc(-c4nc5ccccc5[nH]4)c3)c2)CC1 | 27% | 11% | 3% | 90% (active) | inactive | inactive | inactive | inactive |
| COc1cccc2cc(C(=O)N[C@@H](CC(C)C)C(=O)N[C@H](/C=N/N3CCOC3=O)Cc3ccccc3)oc12 | 70% (active) | 6% | -1% | 96% (active) | inactive | inactive | inactive | inactive |
| Cc1ccc(/C=C/C(=O)NC2CCC(N3CCC(c4ccccc4C)CC3)CC2)cc1C (stereo not given) | 43% | 12% | -3% | 100% (active) | inactive | inactive | inactive | inactive |
| CC1(C)N=C(N)N=C(N)N1OCCCNC(=O)c1ccc([N+](=O)[O-])cc1 | 97% (active) | 57% (active) | 2% | 92% (active) | inactive | inactive | inactive | inactive |
| Cc1cc2nc(-c3cc(Br)ccc3O)c(-c3cc(Br)ccc3O)nc2cc1C | 12% | 2% | -1% | 96% (active) | inactive | inactive | inactive | inactive |
| Cc1[nH]cnc1Cc1ccc2c(c1O)c1ccccc1n2C | 16% | 9% | -2% | 90% (active) | inactive | inactive | inactive | inactive |
| Cc1cc(N)c2cc(NC(=O)c3ccc4ccccc4c3)ccc2n1 | 99% (active) | 33% | 1% | 101% (active) | inactive | inactive | inactive | inactive |
| O=C(Nc1ccccc1)N(Cc1cccc(-c2ccc(CNC3CCCC3)cc2)c1)C1CCN(Cc2ccccc2)CC1 | 96% (active) | 100% (active) | 8% | 101% (active) | inactive | inactive | inactive | inactive |
| Cc1cccc2[nH]c(-c3ccc(-c4ccc(CN5CCC(C(N)=O)CC5)cc4)s3)nc12 | 51% (active) | 4% | 8% | 97% (active) | inactive | inactive | inactive | inactive |
| CC(C)C[C@H]1c2[nH]c3ccc(Cl)cc3c2CCN1C(=O)CCc1ccccc1 | 81% (active) | -2% | 6% | 95% (active) | inactive | inactive | inactive | inactive |

| SMILES | growth inhibition [1] | inhibition [2] | inhibition [3] | growth inhibition [4] | outcome [5] | outcome [6] | outcome [7] | outcome [8] |
| --- | --- | --- | --- | --- | --- | --- | --- | --- |
| COc1cccc(Nc2nc(C)cc(NCc3ccc(-n4ccnc4)cc3)n2)c1 | 99% (active) | -13% | -5% | 101% (active) | inactive | inactive | inactive | inactive |
| O=C(NCc1ccc(Cl)cc1)c1ccc(CN2CCCN(CC3CCCCC3)CC2)cc1 | 5% | 18% | -3% | 84% (active) | inactive | inactive | inactive | inactive |
| Clc1ccc(OCc2ccccc2)c(-c2nc(-c3nc4ccc(Cl)cc4[nH]3)cs2)c1 | 60% (active) | -9% | -3% | 99% (active) | inactive | inactive | inactive | inactive |
| Cc1ccccc1OCCCON1C(N)=NC(N)=NC1(C)C | 97% (active) | 66% (active) | 4% | 95% (active) | inactive | inactive | inactive | inactive |
| Cc1ccc(-c2cc3nc4c(c(NCCCn5ccnc5)n3n2)CCC4)cc1 | 21% | 22% | -2% | 94% (active) | inactive | inactive | inactive | inactive |
| CC1(C)N=C(N)N=C(N)N1OCCSc1ccccc1 | 95% (active) | 68% (active) | 3% | 95% (active) | inactive | inactive | inactive | inactive |
| CCc1ccc(NC(=O)N(CCCN2CCN(C)CC2)Cc2csc(-c3ccc(CNCc4ccccc4)cc3)n2)cc1 | 80% (active) | 17% | -1% | 99% (active) | inactive | inactive | inactive | inactive |
| COc1cc(CCCOc2c(N)nc(N)nc2N)cc(OC)c1OC | 0% | 8% | 2% | 88% (active) | inactive | inactive | inactive | inactive |
| Cc1cccc2[nH]c(-c3ccc(-c4ccc(CNC(C)C)cc4)cc3)nc12 | 62% (active) | 12% | 0% | 99% (active) | inactive | inactive | inactive | inactive |
| O=C(c1ccc(-c2ccc(-c3nc4ccc(C(F)(F)F)cc4[nH]3)s2)cc1)N1CCN(CCc2ccccc2)CC1 | 60% (active) | 23% | -5% | 98% (active) | inactive | inactive | inactive | inactive |
| COc1ccc2ncc(F)c(CCN3CCC(NCc4cnc5c(c4)NC(=O)CS5)CC3)c2c1 | 16% | 16% | 3% | 99% (active) | inactive | inactive | inactive | inactive |
| CC(C)CC(=O)N1CCNC[C@@H]1C(=O)NCc1ccc(Cl)c(Cl)c1 | 16% | -3% | -3% | 99% (active) | inactive | inactive | inactive | inactive |
| COC(=O)c1cccc(CNCc2ccc(-c3ccc(-c4nc5ccc(C(F)(F)F)cc5[nH]4)cc3)cc2)c1 | 98% (active) | 22% | 0% | 101% (active) | inactive | inactive | inactive | inactive |
| Cc1cc(N(C)CCN(C)C)nc(Nc2ccc(Cl)cc2)n1 | 14% | -1% | -3% | 92% (active) | inactive | inactive | inactive | inactive |
| COc1ccc(CNCc2ccc(F)cc2)cc1-c1ccc(S(=O)(=O)NCCN2CCCC2)cc1 | 25% | 38% | 0% | 91% (active) | inactive | inactive | inactive | inactive |
| COc1ccc(NC(=O)[C@H](CC(C)C)Nc2cc(C)nc(NCc3ccccc3C)n2)cc1 | 78% (active) | 12% | 0% | 101% (active) | inactive | inactive | inactive | inactive |
| CC(C)(C)c1nn(-c2ccc(Cl)cc2)c2[nH]c(=O)c(CNCc3ccc4c(c3)OCO4)cc12 | 98% (active) | 15% | 7% | 100% (active) | inactive | inactive | inactive | inactive |
| Cc1cccc2[nH]c(-c3ccc(-c4cccc(CN5CCC(C(N)=O)CC5)c4)s3)nc12 | 16% | 1% | 4% | 86% (active) | inactive | inactive | inactive | inactive |
| COc1ccc(CCCCN2C(=O)C(c3ccccc3)(c3ccccc3)N=C2N)cc1 | 95% (active) | 40% | -2% | 97% (active) | inactive | inactive | inactive | inactive |
| Cc1ccc(-c2ccn(Cc3ccc(OCc4ccccc4)cc3)n2)cn1 (tested in a mixture with another compound) | 92% (active) | 1% | -3% | 93% (active) | inactive | inactive | inactive | inactive |
